# This is part of a sample that, as a whole, favours compounds with a hit. Of some 83,000 tested, about 20% had one in any assay.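 For each line, cells grew in 96-well plates with the test compound present at a single concentration for 48 hours.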 A number with no mark means an inactive call. Active and inactive are the calls of the source. Rule for the calls: active = growth percent below 10; inactive = the rest.
# System: SF-295 CNS
# Assay: NCI-60 one-dose screen, 48 h (100 = growth as untreated, 0 = no growth, -100 = all killed)
# Conditions: 10 µM unless noted
row,Compound,growth
1,CC(=O)Nc1nc(C(=O)N2N=C(C)/C(=C/c3cccs3)C2=O)cs1,106%
2,COc1ccc(-c2nnc(COc3ccc(NC(=O)Nc4ccc(Cl)c(C(F)(F)F)c4)cc3F)o2)cc1,-3.88% (active)
3,COc1ccc(OC)c(NC(=O)c2cc(S(=O)(=O)N3CCc4ccccc43)ccc2OC)c1,73.4%
4,CC(C)(C)c1cc(-c2nc3ccc(N4CCN(CCO)CC4)cc3[nH]2)cc(C(C)(C)C)c1O,98.2%
5,COc1cc2oc(-c3cccc(NC(=O)Nc4ccc5c(c4)OCO5)c3)cc(=O)c2c(OC)c1OC,60%
6,COc1ccc(NC(=O)/N=c2\oc3c(OC)cccc3cc2-c2cc3ccccc3[nH]2)cc1,52.1%
7,CCN1C(=S)N(CC)C2Nn3c(s/c(=C4\C(=O)N(C)c5ccccc54)c3=O)=NC21 (centres undefined),47.4%
8,COc1ccc(/C=C2\Oc3cc(OCCN4CCCC4)ccc3C2=O)c(OC)c1,100%
9,COc1ccc(C2CC(c3cccs3)=NN2c2ccc(S(=O)(=O)NC(=O)NCc3cccc(OC)c3)cc2)cc1 (centres undefined),105%
10,O=C(Nc1cccc(C(F)(F)F)c1)Nc1ccc(OCc2nnc(-c3ccccc3)o2)c(F)c1,17%
11,NC(=O)c1c(NC(=O)c2ccc(OCC3CCCO3)cc2)sc2c1CCCC2 (centres undefined),93.8%
12,CC(C)(C)OC(=O)N1C/C(=C\c2cccs2)C(=O)/C(=C/c2cccs2)C1,98.9%
13,COc1ccc(-c2nnc(COc3ccc(NS(=O)(=O)c4ccc(OC)cc4)cc3F)o2)cc1,67.8%
14,COc1ccc(/C=C2\C(=O)N(C(=O)c3csc(NC(C)=O)n3)N=C2C)cc1,105%
15,NC(=O)c1c(NC(=O)c2ccc3c(c2)OCO3)sc2c1CCC(=O)C2,-4.12% (active)
16,COc1ccc(OC)c(/C=C2\Oc3cc(OCCN4CCCC4)ccc3C2=O)c1,101%
17,CCCCNc1nnc(-c2cc(-c3cc4ccccc4o3)nn2-c2ccccc2)o1,98.7%
18,Nc1c(C(=O)Nc2cccc([N+](=O)[O-])c2)sc2nc3c(cc12)C(O)CCC3 (centres undefined),57.4%
19,O=c1oc2c([nH]c3ccc4ccccc4c32)c2ccccc12,99.6%
20,CCc1cccc(C)c1NC(=O)c1sc2nc3c(cc2c1N)C(=O)CCC3,10.8%

row,Compound,growth
1,C#CCN1C(=O)/C(=c2\sc3n(c2=O)C2C(NN=3)N(CC)C(=O)N2CC)c2ccccc21 (centres undefined),-13% (active)
2,OCc1c(-c2ccccc2)nc2sccn12,112%
3,C#CCN1C(=O)/C(=c2\sc3n(c2=O)NC2C(N=3)N(CC)C(=O)N2CC)c2ccccc21 (centres undefined),86.7%
4,CSc1nc(-c2cc3ccccc3o2)cc(-c2ccc(Cl)cc2)c1C#N,9.92% (active)
5,O=C1CCCCC=C1C[N+](=O)[O-],97.7%
6,CCCCCCCCCCCCCCCCCCOc1cccc(CCOP(=O)(O)OCC[N+](C)(C)C)c1,87.2%
7,CC[C@H](C)[C@@H]1NC(=O)[C@H]([C@@H](C)O)NC(=O)C(Cc2ccccc2)NC(=O)[C@@H]2CCCN2C(=O)C(C(C)C)NC(=O)C(Cc2ccccc2)NC(=O)CNC(=O)[C@@H]2CCCN2C1=O (some centres undefined),74.2%
8,COc1cc(C2C3=C(COC3=O)Nc3c2ccc2c3CCCC2)cc2c1OCO2 (centres undefined),13.3%
9,FC(F)(F)c1cccc(-n2nnc3cnc(Nc4ccc(N5CCCCC5)cc4)nc32)c1,93.6%
10,COc1cc(CCn2nnc3c(Nc4ccc(N5CCOCC5)cc4)ncnc32)cc(OC)c1,100%
11,Nc1c(C(=O)Nc2cccc(Cl)c2Cl)sc2nc3c(cc12)C(=O)CCC3,35.8%
12,COC(=O)c1ccc2nc(-c3cc4ccccc4n3C)n(CCCCOc3cc4c(cc3OC)C(=O)N3CCC[C@H]3C=N4)c2c1,-26.7% (active)
13,O=Nc1c(-c2c(O)[nH]c3ccc([N+](=O)[O-])cc23)[nH]c2ccc(O)cc12,20.9%
14,Nc1nc(-c2cc3ccccc3o2)cc(=O)c(=O)[nH]1,109%
15,COc1cc(-c2n[nH]nc2-c2ccc3c(c2)OCCO3)cc(OC)c1OC,2.6% (active)
16,Nc1nc(Cl)c2c(ncn2Cc2ccc(CCl)cc2)n1,52.8%
17,Cc1cc(Nc2nc(-c3ccncc3)nc3ccccc23)n[nH]1,69.9%
18,O=C(Nc1cc(C(F)(F)F)cc(C(F)(F)F)c1)Nc1ccc(OCc2nnc(-c3ccc(Cl)cc3)o2)c(F)c1,8.71% (active)
19,CCN1C(=O)N(CC)C2Nn3c(s/c(=C\c4cccc(F)c4)c3=O)=NC21 (centres undefined),61.1%

# Reference: PubChem BioAssay (NCI)
